# Bioassay records deposited in PubChem by Broad Institute.
# The full list was thinned out, with hits kept by preference.
# miR-122 inh: miR-122 suppressors via Renilla sensor increase, primary screen, cell-based, Huh7 psiCHECK-miR122, Renilla luciferase, single point; 0.14% of 340,000 active; activation, % at 12.5 µM; 48 h; AID 623901, 2012;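 active = mean activation of 30% or more, with every replicate also reaching 30%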;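 note: 0% = median of neutral control wells and 100% = median of positive control wells; higher luciferase signal means stronger suppression of miR-122 activity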
# * = called active by the depositor.
SMILES,miR-122 inh
CN=C1CN(O)C(c2ccccc2)c2cc(Cl)ccc2N1 (configuration not stated),-111
CCOc1ccccc1NC(=O)N1CCC2(CC1)OCCO2,-115
COc1cc2c(c(OC)c1OC)-c1ccc(O)c(=O)cc1C(NC(C)=O)CC2 (configuration not stated),-97
CN1CCN(c2ccc([N+](=O)[O-])c3no[n+]([O-])c23)CC1,35*
COc1ccc(C2SCC(=O)Nc3c2c(=O)[nH]n3C2CCCCCC2)cc1 (configuration not stated),37*
COc1ccc(NP(=O)(Oc2ccc(Cl)cc2)Oc2ccc(Cl)cc2)cc1OC,-136
